Assay outcomes deposited in PubChem BioAssay by National Center for Advancing Translational Sciences (NCATS).
Sfp PPTase inh: Sfp phosphopantetheinyl transferase inhibition; Potency, µM, for the others: largest response in the series, negative = inhibition, actives largely listed as inhibitors; Biochemical Sfp PPTase activity, qHTS; 310,000 tested, 3.5% active; Q9F4F7;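 note: the enzyme is Sfp with the accession as filed and its product quenches rhodamine fluorescence; potency is the fitted concentration of half-maximal effect; 0% = enzyme reaction without inhibitor and -100% = no enzyme wells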
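Compounds were incubated with enzyme (final 15 nM) for 15 min at room temperature before substrate addition started the reaction. Fluorescence at 525 nm excitation, 598 nm emission was recorded immediately and after 30 minutes.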
MmCpn inh: M. maripaludis TRiC chaperonin inhibition. purified Mm-Cpn ATPase, ADP Transcreener TR-FRET. Potency, µM (top dose mostly 76.9 µM), inactives show at the top dose activity, negative = inhibition, most hits filed as inhibitors. 330,000 tested, 0.031% active; note: potency is the fitted concentration of half-maximal effect; % is set by controls: 0 for no effect and ±100 for the full control effect; nearly all actives have a fitted effect of over 80% in size
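TR-FRET (320 nm excitation; 590 and 665 nm emission) reports ADP made from 10 uM ATP by 25 nM enzyme; compounds were preincubated 10 min, reaction run 30 min, both at 37°C.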
PLK1 PBD block: inhibitors of human PLK1 polo-box domain binding. 360,000 tested, 2.8% active. Plk1 PBD binding of FITC phosphopeptide, fluorescence polarization. P53350. AID 720504. Potency, µM, inactives show max response, negative = inhibition, usual class: inhibitors; note: potency is the fitted concentration of half-maximal effect; series mostly up to about 57 µM; % is set by controls: 0 for no effect and ±100 for the full control effect; nearly all actives have a fitted effect of over 65% in size
VDR inhibitor: vitamin D3 receptor (human) inhibition; VDR-SRC2-3 peptide fluorescence polarization, 2 h; Potency, µM, without a hit: max response, negative = inhibition, hits mostly inhibitors; 400,000 tested, 0.93% active; AID 504847; note: potency is the fitted concentration of half-maximal effect; % is set by controls: 0 for no effect and ±100 for the full control effect
Target sequence (P11473 whole entry, looked up): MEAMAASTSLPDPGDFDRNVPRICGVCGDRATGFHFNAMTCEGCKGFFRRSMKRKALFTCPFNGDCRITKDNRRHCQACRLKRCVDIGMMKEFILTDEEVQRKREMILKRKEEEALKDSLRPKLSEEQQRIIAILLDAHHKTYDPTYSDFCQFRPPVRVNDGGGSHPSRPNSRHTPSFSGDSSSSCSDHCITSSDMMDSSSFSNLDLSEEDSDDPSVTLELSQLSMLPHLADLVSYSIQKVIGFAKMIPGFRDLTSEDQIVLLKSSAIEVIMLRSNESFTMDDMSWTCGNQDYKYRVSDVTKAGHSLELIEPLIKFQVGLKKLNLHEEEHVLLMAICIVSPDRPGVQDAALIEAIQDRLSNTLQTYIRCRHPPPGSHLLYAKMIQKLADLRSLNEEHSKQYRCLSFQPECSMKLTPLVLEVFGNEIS
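Two reagent solutions held at 4 deg C in the dark were dispensed, compounds pinned at 23 nl, and the mixture incubated 2 h at room temperature. Read-out: fluorescence polarization of VDR–SRC2-3 peptide binding.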
G9a block: blocks human histone lysine methyltransferase G9a | Potency, µM (highest dose often 102 µM), for inactives: at the highest dose activity, negative = inhibition, most hits filed as inhibitors | G9a H3K9 monomethylation, AlphaScreen, 2 h | 350,000 tested, 8.8% active | Q96KQ7; note: potency is the fitted concentration of half-maximal effect; % is set by controls: 0 for no effect and ±100 for the full control effect; nearly all actives have a fitted effect of over 75% in size
Target sequence (Q96KQ7 913-1193 limits assumed): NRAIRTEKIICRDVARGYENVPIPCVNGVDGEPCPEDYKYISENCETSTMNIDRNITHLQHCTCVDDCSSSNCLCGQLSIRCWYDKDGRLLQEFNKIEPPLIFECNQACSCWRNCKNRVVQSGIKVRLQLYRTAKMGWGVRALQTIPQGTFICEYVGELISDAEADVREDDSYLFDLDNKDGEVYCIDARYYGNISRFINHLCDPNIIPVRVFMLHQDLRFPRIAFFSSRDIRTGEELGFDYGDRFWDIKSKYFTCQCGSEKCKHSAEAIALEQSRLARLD
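Enzyme 20 nM + cpd, 15 min RT; add b-H3K9 pep 500 nM / SAM 20 uM; 2 h RT; anti-H3K9me1 Ab 0.5 ug/mL + SA donor / anti-rabbit acceptor beads 20 ug/mL each, 10 min; AlphaScreen read.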
CCT modulator: changes cytosolic chaperonin activity; purified chaperonin ATPase assay, HTRF ADP detection, 30 min; activity change, % (test concentration not listed), hits read low; 360,000 tested, 0.3% active; in the data active = activity change below about -30%; note: % is set by controls: 0 for no effect and ±100 for the full control effect
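Nucleotide hydrolysis assay: TRiC at 20–40 nM final (set by batch activity) with 10 uM ATP, 30 min at 37 °C, in presence of 76 uM compound. Detection by competitive ADP HTRF, 30 min ambient.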
USP1 UbRho: blocks human USP1/UAF1 cleavage of Ub-Rhodamine | Ub-Rhodamine cleavage, fluorescence kinetic read | shares compounds with VDR inhibitor | AID 540327 | 50 tested, 50% active | Potency, µM (doses to about 56.8 µM), for the others: at the top dose activity change, negative = inhibition, usual class: inhibitors
VDR confirm: inhibits human vitamin D receptor, primary hit validation; VDR-coactivator inhibition assay, qHTS confirmation; 840 tested, 89% active; Potency, µM, hits mostly inhibitors; shares compounds with VDR inhibitor; note: potency is the fitted concentration of half-maximal effect
VDR FP: blocks human VDR-coactivator binding in fluorescein assay | AID 602200 | 840 tested, 48% active | VDR-coactivator binding, fluorescein fluorescence polarization | Potency, µM (series often up to 57.1 µM), inactives show at the highest dose activity change, negative = inhibition, usual class: inhibitors | shares compounds with VDR inhibitor; note: potency is the fitted concentration of half-maximal effect
VDR bla reporter: inhibits human VDR in beta-lactamase reporter cells. 840 tested, 23% active. AID 602202. shares compounds with VDR inhibitor. VDR beta-lactamase reporter cells, FRET ratio; cells co-treated with VDR agonist LG190178. Potency, µM (doses to about 46.1 µM), for the others: top-dose activity change, negative = inhibition, usual class: inhibitors; note: potency is the fitted concentration of half-maximal effect; % is set by controls: 0 for no effect and ±100 for the full control effect
VDR viability: cytotoxic in counter-screen for VDR inhibitors. shares compounds with VDR inhibitor. cytotoxicity counter-screen, cell viability, qHTS. Potency, µM (titrated, usually from 48.3 µM), for inactives: at the highest dose activity change, negative = cytotoxicity, usual class: cytotoxic. 840 tested, 18% active. AID 602204;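 note: potency is the fitted concentration of half-maximal effect; plate controls were DMSO for no effect and high-concentration cycloheximide for full effect; nearly all actives have a fitted effect of over 75% in size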
* marks the source's active call; other numbers are inactive results; ? = inconclusive; · = not tested or not shown; [ ] = dose if it differs, or a comment. Compounds with a hit are over-represented: about 10% of the library has one in this group of screens. Unless noted, calls come from the whole dose curve; as a rule, active = well fitted curve in the direction sought with a large enough effect; inconclusive = small, poorly fitted or top-dose-only effect, or another doubt; inactive = no such curve, though single readings can be large; an effect the other way counts as inactive or inconclusive.

SMILES | Sfp PPTase inh | MmCpn inh | PLK1 PBD block | VDR inhibitor | G9a block | CCT modulator | VDR confirm | VDR FP | VDR bla reporter | VDR viability | others
Cc1cccc(C)c1NC(=O)c1nc(S(=O)(=O)Cc2ccccc2F)ncc1Cl | · | · | · | · | · | · | ? | 4µM* | 6.5µM* | ?
Nc1ccc(N2CCCC2)c(S(=O)(=O)Nc2cccc(C(F)(F)F)c2)c1 | · | 2% | 4.7µM* | 40µM* | · | -4 | 11* | ? | -4% | 17%
CCc1ccc(OCc2nc(-c3ccc(OC)cc3)no2)c(Br)c1 | · | · | · | 4% | 70%[59 µM] | · | · | · | · | ·
CCOC(=O)c1nn(-c2ccc(F)cc2)c(=O)c2c(N)scc12 | 50µM* | -1% | ? | 7.9µM* | 28µM* | 1 | 27* | ? | 40% | 34%
Cc1ccn2c(Nc3ccccc3C)c(-c3ccccn3)nc2c1 | -8% | 2% | -13% | -7% | ? | -1 | · | · | · | ·
CC(C)CC(=O)/C(=C\c1ccc(Cl)cc1Cl)n1cncn1 | 32µM* | 2% | ? | 4µM* | 79µM* | 0 | 3.8* | ? | 16µM* | 15µM*
O=C(O)COc1ccccc1C(Nc1cccnc1)c1cc(Cl)c2cccnc2c1O (stereo not given) | 22µM* | 3% | 1.2µM* | 22µM* | 2.8µM* | -2 | 13* | ? | 10% | 21%
CSc1cccc(NC(=O)N2CCN(c3cc(-c4noc(C)n4)ccc3C)CC2)c1 | · | · | · | -3% | 3%[59 µM] | · | · | · | · | ·
COc1ccccc1N1CCN(c2ncnc3sc(C(=O)NCC4CCCO4)c(C)c23)CC1 (stereo not given) | 13% | -1% | -13% | -14% | · | -1 | · | · | · | ·
O=C(Nc1nnc(-c2ccccc2)s1)C1CCCN(C(=O)c2ccoc2)C1 (stereo not given) | · | · | · | 45µM* | · | · | 16* | 8.9µM* | ? | -3%
CCOc1ccc(C(=O)NCCn2cc(SCC(=O)NCCc3ccc(OC)c(OC)c3)c3ccccc32)cc1 | · | · | · | 7% | -5%[59 µM] | · | · | · | · | ·
Cc1ccc2c(c1)C(=O)C(=O)N2Cc1ccc(Br)cc1 | · | 0% | ? | 22µM* | · | 1 | 8.4* | ? | -21% | ?
Cc1nn(CC(=O)NCc2ccccc2)c(=O)c2cccn12 | 17% | 2% | 2% | 2% | 12%[59 µM] | 0 | · | · | · | ·
CC(=O)N1CCN(c2ccc(S(=O)(=O)N3CCOCC3)cc2[N+](=O)[O-])CC1 | · | 0% | -6% | -11% | · | -1 | · | · | · | ·
N#Cc1ccc2c(c1)C[C@]1(c3ccsc3)Oc3c(c(=O)oc4ccccc34)C2O1 | -16% | 0%[15.4 µM] | · | · | 7%[2.33 µM] | · | · | · | · | ·
COCCn1c(=O)c(-c2cn(C)c3ccccc23)nc2cnc(Oc3ccccc3)nc21 | 20% | · | · | -9% | -2%[12.7 µM] | · | · | · | · | ·
Cc1cc(=O)cc2oc3cc(N)c(-c4c(C)cc(O)cc4O)c(C)c3nc1-2 | 50µM* | · | · | ? | · | · | · | · | · | · | USP1 UbRho=47µM*
O=C(CCN1CCN(c2ccc([N+](=O)[O-])cc2)CC1)c1ccc(Cl)cc1 | ? | 1% | ? | 25µM* | 14µM* | 0 | 27* | 13µM* | 12% | ?
CC(=O)N(C(C)=O)N1C(=O)C2C3c4ccccc4C(c4ccccc43)C2C1=O (stereo not given) | 1% | 1% | ? | 35µM* | ? | 1 | 30* | ? | 33% | 1%
O=c1[nH]c(/C=C/c2ccc(Cl)cc2Cl)c([N+](=O)[O-])c(=O)[nH]1 | 15% | 0% | -15% | 18µM* | ? | 1 | 4.7* | ? | -16% | 21%
O=C(/C=C/c1cc(Br)ccc1O)c1ccco1 | ? | -10% | 27µM* | 25µM* | ? | -1 | 27* | ? | ? | ?
Cc1ccc(CN2CCC(CNc3ncnc4onc(-c5ccc(F)cc5)c34)CC2)cc1 | · | · | · | 18% | -6%[59 µM] | · | · | · | · | ·
C=Cc1ccc(CSc2nc(-c3ccc(Cl)cc3)nc3c2Cc2c(CO)cnc(C)c2O3)cc1 | · | · | · | 3% | -2%[59 µM] | · | · | · | · | ·
Cc1ccc(Cn2c(CCNC(=O)C(C)C)nc3ccccc32)cc1 | · | · | · | 7% | 6%[59 µM] | · | · | · | · | ·
Cc1nnc(NC2=NCCC2)o1 | ? | 1% | 1% | 7% | 9%[12.7 µM] | -1 | · | · | · | ·
SMILES | Sfp PPTase inh | MmCpn inh | PLK1 PBD block | VDR inhibitor | G9a block | CCT modulator | VDR confirm | VDR FP | VDR bla reporter | VDR viability | others
CCOC(=O)N=S(N)(=O)c1ccccc1 (stereo not given) | -4% | · | -5% | 10% | 3%[59 µM] | -2 | · | · | · | ·
O=C(Nc1ccccc1F)c1nc(S(=O)(=O)Cc2ccccc2F)ncc1Cl | · | · | · | 14µM* | ? | · | 2.8* | 8.9µM* | ? | 12µM*
CC1CCn2c(nc3cc(C(=O)NCc4ccccc4)ccc32)C1 (stereo not given) | · | · | · | 4% | -2%[59 µM] | · | · | · | · | ·
Cc1cccc(-c2nnc(SCc3ccccc3)o2)c1 | -12% | 2% | -17% | -3% | 78%[12.7 µM] | -1 | · | · | · | ·
Cc1nnc(Sc2cc(NCCO)c([N+](=O)[O-])c3nonc23)s1 | 6.3µM* | 0% | 2.4µM* | 22µM* | 2µM* | -58* | 4.2* | ? | ? | ?
O=C(COCC(=O)NCc1ccccc1)NCc1ccccc1 | -12% | 2% | -2% | 14% | 1% | 1 | · | · | · | ·
CC(=O)c1cccc(NC(=O)c2ccc(-c3ccccc3[N+](=O)[O-])o2)c1 | -69% | 0% | 1% | -7% | ? | -1 | · | · | · | ·
O=C(O)CSc1c(-c2ccccc2)[nH]c2ccccc12 | 0% | -3% | -8% | 8% | -1%[59 µM] | 3 | · | · | · | ·
Cc1ccc(S(=O)(=O)N[C@@H](Cc2ccccc2)C(=O)CCl)cc1 | 0% | 2% | ? | 5.6µM* | -35%[59 µM] | -1 | 9.5* | 7.1µM* | 18µM* | ? | USP1 UbRho=47µM*
